Source: PubChem BioAssay (EPA / NIEHS)
Results filed as inconclusive are left out. Active and inactive are the calls of the source. The calls were made as follows, unless noted: active = hit-call score of the fitted dose curve at least 0.9, where 1 is the maximum; inactive = score below 0.9.

Legend:
[1] = ATG_TCF_b_cat_CIS: Attagene CIS-FACTORIAL HepG2 Assay for human T-Cell-Factor with beta-catenin (TCF/b-cat) (AID 2282965); conditions: HepG2 TCF/beta-catenin cis-reporter transcription, actives raise or lower the signal
Summary of the method: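 HepG2, transient MRTU transfection, cis-element-driven reporters (endogenous TFs). 24 h compound exposure. Readout: reporter mRNA by RT-PCR + 6-FAM primer extension, HpaI digest, capillary electrophoresis. Gain/loss fit vs DMSO baseline.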

[2] = ATG_TAL_CIS: Attagene CIS-FACTORIAL HepG2 Assay for human TAL Basal Promoter (AID 2282966); conditions: HepG2 Attagene cis-factorial TAL promoter reporter; actives raise or lower the signal;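 also: background control endpoint measuring basal TAL promoter reporter mRNA not a specific factor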
Summary of the method: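 Basal-promoter background-control endpoint from a multiplexed HepG2 reporter panel. Cells were exposed 24 h, then reporter mRNA was read by RT-PCR/CE fluorescence and fitted in both directions relative to DMSO.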

[3] = ATG_TGFb_CIS: Attagene CIS-FACTORIAL HepG2 Assay for human Transforming Growth Factor (TGF) (AID 2282967); conditions: HepG2 Attagene CIS TGFb reporter, mRNA transcription; actives raise or lower the signal
Summary of the method: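 Bidirectional fitting relative to DMSO gave the endpoint. Underlying data: reporter mRNA from HepG2 cells carrying transiently transfected cis-regulated reporter constructs, harvested 24 h after dosing and analyzed by RT-PCR and capillary electrophoresis.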

[4] = ATG_VDRE_CIS: Attagene CIS-FACTORIAL HepG2 Assay for human Vitamin D Receptor Element (VDRE) (AID 2282968); conditions: HepG2 VDRE cis-reporter transcription, actives raise or lower the signal
Summary of the method: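 Compounds were applied for 24 h to HepG2 cells transfected with promoter-regulated reporter units. Total RNA was reverse-transcribed, and reporter amplicons were fluorescently labelled and sized by capillary electrophoresis.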

[5] = biological target: Estrogen receptor (Homo sapiens) (UniProt P03372); test: ATG_ERa_TRANS: Attagene TRANS-FACTORIAL HepG2 Assay for human Estrogen Receptor alpha (ERa) (AID 2282970; active = hit-call score of the fitted dose curve at least 0.9, where 1 is the maximum); conditions: HepG2 Attagene TRANS ERa GAL4 reporter, mRNA
Summary of the method: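 Gal4-fusion ERa transactivation, measured as reporter transcript level in transiently transfected HepG2 cells. Exposure 24 h; RT-PCR plus capillary electrophoresis with fluorescence detection.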

[6] = biological target: X-box-binding protein 1 (Homo sapiens) (UniProt P17861); test: ATG_Xbp1_CIS: Attagene CIS-FACTORIAL HepG2 Assay for human X-box Binding Protein 1 (XBP1) (AID 2282972); conditions: HepG2 XBP1 cis-element reporter, Attagene multiplex; actives raise or lower the signal
Summary of the method: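 Human hepatoma HepG2, cis-element reporter system, 24 h treatment; mRNA quantified by RT-PCR/CE fluorescence; fit relative to DMSO.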

[7] = ATG_M_19_TRANS: Attagene TRANS-FACTORIAL HepG2 Assay for M19 Transcription Factor (Internal Marker) (AID 2282974; active = hit-call score of the fitted dose curve at least 0.9, where 1 is the maximum); conditions: HepG2 Attagene TRANS-FACTORIAL M19 internal marker reporter
Summary of the method: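 Using RT-PCR and capillary electrophoresis, reporter mRNA from transiently transfected human HepG2 cells was quantified following 24 h exposure; activity was fitted in the positive direction against DMSO.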

[8] = biological target: Glucocorticoid receptor (Homo sapiens) (UniProt P04150); test: ATG_GR_TRANS: Attagene TRANS-FACTORIAL HepG2 Assay for human Glucocorticoid Receptor (GR) (AID 2282978; active = hit-call score of the fitted dose curve at least 0.9, where 1 is the maximum;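 also: activators score as hits since higher reporter transcript over DMSO is fitted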); conditions: HepG2 Attagene TRANS GR reporter, mRNA transcription
Summary of the method: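 Exogenous NR-GAL4 fusion activity was assessed through induced GAL4-UAS reporter transcripts in transfected human HepG2 cells, quantified after 24 h by RT-PCR and fluorescent capillary electrophoresis with DMSO as baseline.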

[9] = biological target: Oxysterols receptor LXR-beta (Homo sapiens) (UniProt P55055); test: ATG_LXRb_TRANS: Attagene TRANS-FACTORIAL HepG2 Assay for human Liver X Receptor beta (LXRb) (AID 2282981; active = hit-call score of the fitted dose curve at least 0.9, where 1 is the maximum); conditions: HepG2 Attagene TRANS GAL4-LXRb reporter, mRNA
Summary of the method: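 Multiplexed reporter assay, HepG2, 24 h dosing. Fluorescence of labelled RT-PCR products after capillary electrophoresis gives transcript level; positive fitting direction relative to DMSO.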

[10] = biological target: Hepatocyte nuclear factor 4-alpha (Homo sapiens) (UniProt P41235); test: ATG_HNF4a_TRANS: Attagene TRANS-FACTORIAL HepG2 Assay for human Hepatocyte Nuclear Factor 4 alpha (HNF4a) (AID 2282982; active = hit-call score of the fitted dose curve at least 0.9, where 1 is the maximum); conditions: HepG2 HNF4a transactivation reporter, mRNA readout
Summary of the method: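 Endpoint reflects transcriptional activation of a GAL4-UAS reporter by an HNF4a-GAL4 chimera in transfected HepG2 cells, 24 h post-dosing. Fluorescence from RT-PCR products separated by capillary electrophoresis; DMSO baseline.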

[11] = ATG_M_32_TRANS: Attagene TRANS-FACTORIAL HepG2 Assay for M32 Transcription Factor (Internal Marker) (AID 2282984; active = hit-call score of the fitted dose curve at least 0.9, where 1 is the maximum); conditions: HepG2 Attagene TRANS M32 internal marker reporter
Summary of the method: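 Internal-marker readout from a multiplexed transcription reporter panel. HepG2 cells were transfected with GAL4-UAS reporter units, treated 24 hours, and reporter transcript levels determined by fluorescence after RT-PCR and capillary separation.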

[12] = biological target: Transcriptional activator Myb (Homo sapiens) (UniProt P10242); test: ATG_Myb_CIS: Attagene CIS-FACTORIAL HepG2 Assay for human Myeloblastosis (Myb) Proto-Oncogene Transcription Factor (AID 2282986); conditions: HepG2 Attagene CIS-FACTORIAL Myb reporter transcription; actives raise or lower the signal
Summary of the method: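 In this HepG2 transient-transfection format, cis-regulated reporter mRNA is quantified 24 h post-dosing by RT-PCR with capillary electrophoresis, fitted bidirectionally to DMSO baseline.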

[13] = ATG_GAL4_TRANS: Attagene TRANS-FACTORIAL HepG2 Assay for GAL4 (Internal Marker) (AID 2282976; active = hit-call score of the fitted dose curve at least 0.9, where 1 is the maximum); conditions: HepG2 Attagene TRANS GAL4 internal marker reporter
Summary of the method: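 Background-control readout: GAL4-UAS reporter transcript in transiently transfected HepG2 cells after 24 h compound exposure. Measured by RT-PCR, 6-FAM primer extension, HpaI digest and capillary electrophoresis; gain-of-signal fit versus DMSO.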

[14] = biological target: Oxysterols receptor LXR-alpha (Homo sapiens) (UniProt Q13133); test: ATG_LXRa_TRANS: Attagene TRANS-FACTORIAL HepG2 Assay for human Liver X Receptor alpha (LXRa) (AID 2282980; active = hit-call score of the fitted dose curve at least 0.9, where 1 is the maximum); conditions: HepG2 Attagene TRANS reporter, LXRa transactivation
Summary of the method: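 HepG2 cells transiently transfected with GAL4-UAS reporter units for chimeric NR-Gal4 proteins, exposed to chemicals for 24 h. Reporter mRNA quantified by RT-PCR and capillary electrophoresis; gain of signal fitted relative to DMSO.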

[15] = ATG_M_06_TRANS: Attagene TRANS-FACTORIAL HepG2 Assay for M06 Transcription Factor (Internal Marker) (AID 2282983; active = hit-call score of the fitted dose curve at least 0.9, where 1 is the maximum); conditions: HepG2 Attagene TRANS M06 internal marker reporter
Summary of the method: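 mRNA levels of a reporter transcript, quantified as FAM fluorescence on capillary electrophoresis, served as readout. HepG2 cells expressing exogenous GAL4-chimera reporter constructs were exposed for 24 h. Gain of signal over DMSO was evaluated.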

[16] = biological target: Nuclear receptor subfamily 4 group A member 2 (Homo sapiens) (UniProt P43354); test: ATG_NURR1_TRANS: Attagene TRANS-FACTORIAL HepG2 Assay for human Nuclear Receptor Related Protein 1 (NURR1) (AID 2282985; active = hit-call score of the fitted dose curve at least 0.9, where 1 is the maximum); conditions: HepG2 Attagene TRANS reporter, mRNA readout
Summary of the method: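 Endpoint: reporter mRNA increase relative to DMSO. HepG2 cells transfected with reporter units, treated 24 h; RNA processed by RT-PCR, labelling, HpaI digestion and capillary electrophoresis.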

[17] = biological target: Bile acid receptor (Homo sapiens) (UniProt Q96RI1); test: ATG_FXR_TRANS: Attagene TRANS-FACTORIAL HepG2 Assay for Farnesoid X Receptor (FXR) (AID 2282979; active = hit-call score of the fitted dose curve at least 0.9, where 1 is the maximum;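 also: hits raise reporter mRNA above DMSO so AC50 marks FXR activation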); conditions: HepG2 Attagene TRANS FXR-GAL4 reporter transcription
Summary of the method: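 HepG2 cells were transiently transfected with GAL4-UAS reporters driven by chimeric NR-Gal4 proteins and dosed for 24 h. Reporter mRNA was quantified by RT-PCR, fluorescent labelling, HpaI digestion and capillary electrophoresis, with gain of signal scored versus DMSO.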

[18] = biological target: Estrogen-related receptor gamma (Homo sapiens) (UniProt P62508); test: ATG_ERRg_TRANS: Attagene TRANS-FACTORIAL HepG2 Assay for human Estrogen-Related Receptor gamma (ERRg) (AID 2282977; active = hit-call score of the fitted dose curve at least 0.9, where 1 is the maximum;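 also: hits increase reporter signal over DMSO so potencies reflect activators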); conditions: HepG2 Attagene TRANS reporter, ERRg transactivation
Summary of the method: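 Induction of reporter transcripts through a chimeric NR-Gal4 protein is quantified in transfected human HepG2 liver cells after 24 h chemical exposure, using RT-PCR with capillary electrophoresis detection and DMSO as baseline.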

Measured: AC50

Sequence of X-box-binding protein 1 (Homo sapiens) (P17861 whole entry, looked up): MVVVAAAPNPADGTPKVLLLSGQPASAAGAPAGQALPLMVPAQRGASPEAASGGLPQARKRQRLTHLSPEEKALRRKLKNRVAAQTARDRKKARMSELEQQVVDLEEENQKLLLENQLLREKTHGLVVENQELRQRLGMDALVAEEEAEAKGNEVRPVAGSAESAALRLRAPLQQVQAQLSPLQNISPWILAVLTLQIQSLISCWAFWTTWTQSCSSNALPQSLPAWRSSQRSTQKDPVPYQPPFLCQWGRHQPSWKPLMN
Sequence of Oxysterols receptor LXR-beta (Homo sapiens) (P55055 whole entry, looked up, the tested form may be a part): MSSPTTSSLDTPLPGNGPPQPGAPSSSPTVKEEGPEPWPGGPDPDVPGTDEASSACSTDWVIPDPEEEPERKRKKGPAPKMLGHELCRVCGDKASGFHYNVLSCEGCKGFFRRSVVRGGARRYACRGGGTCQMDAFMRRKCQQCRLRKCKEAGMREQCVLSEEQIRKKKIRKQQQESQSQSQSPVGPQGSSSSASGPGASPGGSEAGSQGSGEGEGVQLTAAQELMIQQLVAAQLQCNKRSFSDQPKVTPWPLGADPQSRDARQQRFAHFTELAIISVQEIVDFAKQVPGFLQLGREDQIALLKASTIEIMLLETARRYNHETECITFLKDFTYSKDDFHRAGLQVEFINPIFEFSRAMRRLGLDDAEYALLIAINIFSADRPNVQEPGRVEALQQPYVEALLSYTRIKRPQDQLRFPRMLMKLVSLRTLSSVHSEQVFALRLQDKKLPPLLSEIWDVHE
Sequence of Transcriptional activator Myb (Homo sapiens) (P10242 whole entry, looked up): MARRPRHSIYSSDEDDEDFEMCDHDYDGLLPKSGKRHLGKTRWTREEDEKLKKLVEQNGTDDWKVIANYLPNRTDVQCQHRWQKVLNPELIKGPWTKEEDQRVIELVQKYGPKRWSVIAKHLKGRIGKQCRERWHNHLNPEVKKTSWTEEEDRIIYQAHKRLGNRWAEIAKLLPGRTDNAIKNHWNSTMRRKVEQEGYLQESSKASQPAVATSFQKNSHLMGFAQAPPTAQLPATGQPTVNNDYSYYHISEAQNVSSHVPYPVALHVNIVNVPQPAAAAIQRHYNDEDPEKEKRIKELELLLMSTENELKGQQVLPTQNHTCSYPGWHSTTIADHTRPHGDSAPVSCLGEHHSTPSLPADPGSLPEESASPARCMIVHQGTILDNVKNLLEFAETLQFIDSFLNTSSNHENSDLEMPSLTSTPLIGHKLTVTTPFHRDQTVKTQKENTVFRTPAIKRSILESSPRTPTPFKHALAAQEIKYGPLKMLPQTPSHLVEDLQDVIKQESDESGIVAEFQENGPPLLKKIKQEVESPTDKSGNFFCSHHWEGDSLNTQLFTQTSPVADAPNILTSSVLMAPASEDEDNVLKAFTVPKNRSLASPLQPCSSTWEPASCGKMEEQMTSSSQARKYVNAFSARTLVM
Sequence of Oxysterols receptor LXR-alpha (Homo sapiens) (Q13133 whole entry, looked up, the tested form may be a part): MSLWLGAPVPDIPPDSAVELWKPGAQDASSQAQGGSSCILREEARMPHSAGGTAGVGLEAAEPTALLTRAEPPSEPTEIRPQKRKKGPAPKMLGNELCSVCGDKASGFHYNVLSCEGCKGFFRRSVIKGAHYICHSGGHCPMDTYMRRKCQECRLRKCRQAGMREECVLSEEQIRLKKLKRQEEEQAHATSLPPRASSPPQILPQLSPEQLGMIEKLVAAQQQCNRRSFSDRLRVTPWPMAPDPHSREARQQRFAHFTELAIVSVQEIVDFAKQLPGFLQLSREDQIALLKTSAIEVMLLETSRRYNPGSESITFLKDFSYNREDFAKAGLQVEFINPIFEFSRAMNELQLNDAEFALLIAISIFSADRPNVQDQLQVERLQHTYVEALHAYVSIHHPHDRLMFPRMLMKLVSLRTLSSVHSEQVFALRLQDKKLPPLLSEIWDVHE
Sequence of Nuclear receptor subfamily 4 group A member 2 (Homo sapiens) (P43354 whole entry, looked up): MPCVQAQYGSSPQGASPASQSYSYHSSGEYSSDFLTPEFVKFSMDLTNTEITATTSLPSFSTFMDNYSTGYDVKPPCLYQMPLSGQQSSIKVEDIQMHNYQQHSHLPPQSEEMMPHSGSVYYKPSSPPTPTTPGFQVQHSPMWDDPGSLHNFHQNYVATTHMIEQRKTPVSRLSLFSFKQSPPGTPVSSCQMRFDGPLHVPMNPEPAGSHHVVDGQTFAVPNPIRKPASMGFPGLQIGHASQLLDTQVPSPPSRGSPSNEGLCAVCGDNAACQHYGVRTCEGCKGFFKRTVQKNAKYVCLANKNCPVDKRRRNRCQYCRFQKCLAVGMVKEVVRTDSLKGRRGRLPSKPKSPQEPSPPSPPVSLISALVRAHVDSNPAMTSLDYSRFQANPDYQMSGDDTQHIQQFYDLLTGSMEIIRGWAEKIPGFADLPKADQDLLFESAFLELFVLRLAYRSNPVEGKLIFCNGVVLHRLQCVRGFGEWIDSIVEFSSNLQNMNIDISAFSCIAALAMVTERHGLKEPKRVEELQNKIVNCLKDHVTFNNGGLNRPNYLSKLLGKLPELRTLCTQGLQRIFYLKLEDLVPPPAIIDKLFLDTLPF
Sequence of Glucocorticoid receptor (Homo sapiens) (P04150 whole entry, looked up, the tested form may be a part): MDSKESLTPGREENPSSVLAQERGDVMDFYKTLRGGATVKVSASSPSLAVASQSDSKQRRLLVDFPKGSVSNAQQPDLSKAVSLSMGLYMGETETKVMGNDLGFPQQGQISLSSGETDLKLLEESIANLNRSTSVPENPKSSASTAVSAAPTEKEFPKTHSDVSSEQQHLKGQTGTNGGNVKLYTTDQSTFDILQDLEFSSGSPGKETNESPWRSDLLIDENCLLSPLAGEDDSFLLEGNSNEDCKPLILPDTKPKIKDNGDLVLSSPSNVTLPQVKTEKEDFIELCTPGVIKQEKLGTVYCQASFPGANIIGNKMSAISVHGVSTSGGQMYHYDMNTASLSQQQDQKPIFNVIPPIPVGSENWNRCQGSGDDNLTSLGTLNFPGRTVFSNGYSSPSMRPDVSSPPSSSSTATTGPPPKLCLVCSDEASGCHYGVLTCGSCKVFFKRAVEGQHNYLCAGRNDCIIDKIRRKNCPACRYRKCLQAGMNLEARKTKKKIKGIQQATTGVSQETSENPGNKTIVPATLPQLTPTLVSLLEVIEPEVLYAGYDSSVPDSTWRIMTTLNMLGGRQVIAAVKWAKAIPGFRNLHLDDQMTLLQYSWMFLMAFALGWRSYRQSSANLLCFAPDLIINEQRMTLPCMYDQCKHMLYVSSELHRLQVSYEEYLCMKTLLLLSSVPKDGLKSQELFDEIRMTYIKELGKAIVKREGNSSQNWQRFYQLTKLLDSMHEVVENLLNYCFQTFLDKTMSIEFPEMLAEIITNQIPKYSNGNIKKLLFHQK
Sequence of Hepatocyte nuclear factor 4-alpha (Homo sapiens) (P41235 whole entry, looked up, the tested form may be a part): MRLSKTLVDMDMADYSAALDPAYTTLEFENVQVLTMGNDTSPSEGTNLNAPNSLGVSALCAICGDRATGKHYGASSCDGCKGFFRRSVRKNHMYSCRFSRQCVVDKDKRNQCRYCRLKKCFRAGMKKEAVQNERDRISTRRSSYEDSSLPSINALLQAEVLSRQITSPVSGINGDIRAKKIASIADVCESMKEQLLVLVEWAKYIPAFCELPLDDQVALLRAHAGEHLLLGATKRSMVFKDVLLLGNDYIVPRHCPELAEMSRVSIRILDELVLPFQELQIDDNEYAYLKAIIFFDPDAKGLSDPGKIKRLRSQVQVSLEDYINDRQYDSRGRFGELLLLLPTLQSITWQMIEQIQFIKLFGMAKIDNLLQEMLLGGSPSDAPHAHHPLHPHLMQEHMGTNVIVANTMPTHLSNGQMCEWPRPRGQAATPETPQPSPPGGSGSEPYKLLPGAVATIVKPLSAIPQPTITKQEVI
Sequence of Estrogen receptor (Homo sapiens) (P03372 whole entry, looked up, the tested form may be a part): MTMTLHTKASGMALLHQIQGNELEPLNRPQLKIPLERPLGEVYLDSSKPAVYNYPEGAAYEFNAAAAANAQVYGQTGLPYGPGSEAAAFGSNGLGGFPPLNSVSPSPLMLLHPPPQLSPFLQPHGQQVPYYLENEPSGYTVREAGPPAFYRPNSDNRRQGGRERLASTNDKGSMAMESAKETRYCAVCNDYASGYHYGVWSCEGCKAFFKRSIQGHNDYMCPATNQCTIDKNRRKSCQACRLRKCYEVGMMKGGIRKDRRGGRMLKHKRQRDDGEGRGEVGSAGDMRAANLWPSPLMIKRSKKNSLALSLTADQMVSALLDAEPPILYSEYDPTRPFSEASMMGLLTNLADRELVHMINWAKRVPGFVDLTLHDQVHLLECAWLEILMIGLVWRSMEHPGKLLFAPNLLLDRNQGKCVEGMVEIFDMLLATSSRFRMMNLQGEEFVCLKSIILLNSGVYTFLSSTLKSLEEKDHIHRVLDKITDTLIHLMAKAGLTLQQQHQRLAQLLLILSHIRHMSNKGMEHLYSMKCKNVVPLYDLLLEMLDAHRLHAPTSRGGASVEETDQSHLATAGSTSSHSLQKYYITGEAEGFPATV
Sequence of Bile acid receptor (Homo sapiens) (Q96RI1 whole entry, looked up, the tested form may be a part): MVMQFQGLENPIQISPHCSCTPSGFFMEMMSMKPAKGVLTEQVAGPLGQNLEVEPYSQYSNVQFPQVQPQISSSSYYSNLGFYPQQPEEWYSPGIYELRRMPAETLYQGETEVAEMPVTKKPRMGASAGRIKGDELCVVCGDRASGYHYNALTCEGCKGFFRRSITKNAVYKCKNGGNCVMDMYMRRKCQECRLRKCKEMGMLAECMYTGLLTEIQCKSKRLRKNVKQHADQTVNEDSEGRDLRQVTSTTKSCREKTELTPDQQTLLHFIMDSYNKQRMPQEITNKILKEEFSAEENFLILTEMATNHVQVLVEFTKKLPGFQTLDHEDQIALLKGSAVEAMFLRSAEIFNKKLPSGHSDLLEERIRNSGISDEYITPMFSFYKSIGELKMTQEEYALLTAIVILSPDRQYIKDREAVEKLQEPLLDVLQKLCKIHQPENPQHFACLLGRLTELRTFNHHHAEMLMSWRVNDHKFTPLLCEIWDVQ

O=C(OCc1ccccc1)c1ccccc1O
active: [5] 43 µM
not listed: [13] | [14] | [15] | [16] | [17] | [18]
inactive: all other assays above

N#CCCNCCC#N
not listed: [7] | [8] | [17] | [18]
inactive: all other assays above

CC(CO)(CO)[N+](=O)[O-]
not listed: [8] | [9] | [11] | [15] | [16] | [18]
inactive: all other assays above

c1ccc(OCCOc2ccccc2)cc1
not listed: [9] | [11] | [13] | [16] | [17] | [18]
inactive: all other assays above

CCCc1ccc(N)cc1
inactive: [1] | [2] | [3] | [4] | [5] | [6] | [7] | [12]

CCCCCCCCCCCCOC(C)=O
inactive: [1] | [2] | [3] | [4] | [5] | [6] | [7] | [15] | [16] | [12]

CCCCCCOC(C)=O
not listed: [7] | [15] | [18]
inactive: all other assays above

CCCCCCOc1ccc(O)cc1
active: [1] 20.5 µM | [4] 33.4 µM | [5] 2.85 µM
inactive: [2] | [3] | [6] | [7] | [14] | [9] | [12]

CCOC(=O)CCCCCCCCC(=O)OCC
not listed: [8] | [11] | [14] | [17] | [18]
inactive: all other assays above

CCCCCCCCCCCCS
inactive: [1] | [2] | [3] | [5] | [6] | [13] | [12]
active: [4] 42.5 µM | [7] 5.01 µM

COc1ccc2[nH]cc(CCNC(C)=O)c2c1
not listed: [7] | [15] | [17]
inactive: all other assays above

c1ccc(Sc2ccccc2)cc1
active: [5] 38.3 µM
inactive: [1] | [2] | [3] | [4] | [6] | [7] | [13] | [16] | [12]
